From PubChem
Tau filament bind: qHTS Assay for Tau Filament Binding. Microtubule-associated protein tau (Homo sapiens), P10636. recombinant tau filaments, thioflavin S fluorescence, 15 h; filaments grown with octadecylsulfate alongside compound. Potency, µM (titrated, usually from 57.1 µM), inactives show at the highest dose activity change, negative = inhibition. 2% of 71,000 active. AID 596, 2007;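 further: on the % scale 0 is the no-effect control and ±100 the full control effect; actives lower thioflavin S fluorescence by blocking filaments or displacing dye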
Target sequence (P10636 whole entry, looked up): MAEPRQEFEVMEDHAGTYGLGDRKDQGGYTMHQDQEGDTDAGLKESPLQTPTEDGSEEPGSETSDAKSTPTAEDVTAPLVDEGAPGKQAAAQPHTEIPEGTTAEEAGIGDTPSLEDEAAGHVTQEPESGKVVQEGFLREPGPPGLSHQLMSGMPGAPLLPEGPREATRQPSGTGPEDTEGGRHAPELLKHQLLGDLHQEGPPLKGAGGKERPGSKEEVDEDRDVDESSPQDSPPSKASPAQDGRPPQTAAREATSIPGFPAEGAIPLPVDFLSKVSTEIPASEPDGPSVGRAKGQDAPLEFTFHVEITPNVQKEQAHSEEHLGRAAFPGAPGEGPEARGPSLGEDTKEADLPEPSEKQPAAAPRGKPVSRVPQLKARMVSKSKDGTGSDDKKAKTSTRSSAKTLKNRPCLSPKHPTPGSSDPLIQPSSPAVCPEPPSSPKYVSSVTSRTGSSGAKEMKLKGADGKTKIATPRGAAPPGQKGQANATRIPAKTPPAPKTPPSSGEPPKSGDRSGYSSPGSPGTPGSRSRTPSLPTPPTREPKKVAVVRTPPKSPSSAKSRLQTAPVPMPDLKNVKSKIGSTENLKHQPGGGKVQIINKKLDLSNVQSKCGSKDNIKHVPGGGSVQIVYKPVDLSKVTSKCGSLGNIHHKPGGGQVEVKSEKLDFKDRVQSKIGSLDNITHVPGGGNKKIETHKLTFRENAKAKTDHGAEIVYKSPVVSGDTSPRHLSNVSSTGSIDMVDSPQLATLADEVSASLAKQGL
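His-tagged recombinant human tau (exons 2, 3 and 10 included), 1 uM, was induced to fibrillize by 30 uM sodium octadecylsulfate with compound present. After 15 h at 37 C, thioflavine S fluorescence (ex 450, em 510 nm) was read.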
CRE-bla Fsk: Cell signaling CRE-BLA (Fsk stim). CHO CRE-bla reporter (cAMP response element driving beta-lactamase), forskolin EC10, beta-lactamase ratio. Potency, µM (series often up to 38.2 µM), without a hit: at the top dose activity change, negative = inhibition, usual class: activators. 2.5% of 71,000 active. AID 662, 2007; active means well fitted activation curve with a large enough effect in the signal ratio, with a control signal flat, not every such curve was filed as active; inconclusive means small, poorly fitted or top-dose-only effect, or effect the other way, or a change in a side signal; the % refers to the signal ratio; further: % of control where 0% means no effect
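CHO CRE-bla cells, overnight plating in Opti-MEM with 0.5% dialyzed FBS; cpd titration + EC10 NKH 477, 3 h 37 °C; CCF4 2 h RT; ex 405/em 460 vs 530 ratio → %Activity, AC50.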
ERK AVP inh: qHTS Assay for Inhibitors of the ERK Signaling Pathway using a Homogeneous Screening Assay | HEK293-V1b, vasopressin-stimulated pERK AlphaScreen | Potency, µM (highest dose often 57.5 µM), without a hit: at the highest dose activity, negative = inhibition, actives largely listed as inhibitors | 0.99% of 72,000 active | AID 995, 2007; further: on the % scale 0 is the no-effect control and ±100 the full control effect; nearly all actives have a fitted effect of over 55% in size
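Phosphorylated ERK1/2 detected via AlphaScreen bead proximity in lysates of V1b-expressing HEK293 cells given 25 nM vasopressin for 5 min after 30 min compound exposure (37 °C). AC50 from Hill equation; basal DMSO 0%, vasopressin 100%.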
HEK293 cAMP ctrl: qHTS Assay for Agonists of the Thyroid Stimulating Hormone Receptor: Activators of Intracellular cAMP Concentrations in Parental HEK 293. Potency, µM (titrated, usually from 57.1 µM), for inactives: at the top dose activation, hits mostly activators. 2.5% of 73,000 active. AID 938, 2007. parental HEK293 CNG cAMP sensor, membrane potential fluorescence; further: % of control where 0% means no effect; nearly all actives have a fitted effect of over 55% in size
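Parental HEK 293 cells stably expressing a cAMP-gated CNG channel were loaded with membrane potential dye containing 100 uM RO 20-1724 for 60 min. Compound added for 30 min; depolarization read as fluorescence intensity at 590 nm.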
TSHR agonist: qHTS Assay for Agonists of the Thyroid Stimulating Hormone Receptor. AID 926, 2007. Potency, µM (series often up to 57.1 µM), for inactives: at the top dose activation, hits mostly activators. HEK293-CNG-TSHR cells (CNG channel as cAMP sensor), membrane potential dye, cAMP. Thyrotropin receptor (Homo sapiens), P16473. 0.48% of 73,000 active; active means well fitted activation curve with a large enough effect in the main read-out, with a control signal flat, not every such curve was filed as active; inconclusive means small, poorly fitted or top-dose-only effect, or a change in a side signal; inactive means no such curve, though single readings can be large or run the other way; % of control where 0% means no effect;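 further: the control signal comes from parental cells without the receptor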
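HEK 293 cells stably expressing TSHR and a modified CNG channel, with CNG-only parental cells as counterscreen, were preloaded 60 min at room temperature with membrane potential dye containing 100 uM RO 20-1724. Compound exposure was 30 min, and depolarization was read as fluorescence at 590 nm.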
* marks the source's active call; other numbers are inactive results; u = inconclusive; x = no result given; [ ] = another dose, or the depositor's remark. Rows were chosen to be rich in hits. Some 7.4% of all compounds tested hit in one or more screens of this group. Unless noted, the call rests on the fitted dose curve; in most records, active means well fitted curve in the direction sought with a large enough effect; inconclusive means small, poorly fitted or top-dose-only effect, or another doubt; inactive means no such curve, though single readings can be large; an effect the other way counts as inactive or inconclusive. Potency means the concentration at half of the fitted maximal effect.

SMILES	Tau filament bind	CRE-bla Fsk	ERK AVP inh	HEK293 cAMP ctrl	TSHR agonist
COC(=O)[C@@]1(Cc2ccc(OC)cc2)[C@H]2c3cc(C(=O)N4CCCC4)n(Cc4ccsc4Br)c3C[C@H]2CN1C(=O)c1ccccc1	29%	-11%	-11%	2.5µM*	u
CCOC(=O)c1c(C)oc2c1c(C=NC1CCS(=O)(=O)C1)c(O)c1ccccc12 (configuration not stated)	28%	5%	4%	-2%	-3%
CCOC(=O)c1cc2sc(C)cc2n1CC(=O)N1CCc2ccccc21	2%	-6%	12%	7.9µM*	u
CCN1C(=O)c2cccc3c(NC(=O)C4CCCCC4)ccc1c23	-25%	u	-1%	29%	x
Cc1ccc(NS(=O)(=O)c2cc(C(=O)O)ccc2Cl)cc1C	x	x	x	10%	7%
COc1ccccc1-c1nc(C#N)c(N2CCC(Cc3ccccc3)CC2)o1	56%	u	-12%	u	u
COC(=O)[C@@]1(Cc2ccc(F)cc2)[C@H]2c3cc(C(=O)N(C)C)n(Cc4ccc(O)c(OC)c4)c3C[C@H]2CN1C(=O)c1ccccc1	2%	u	18%	u	u
CC(=O)c1ccc(O)c(CN(C2CCCCC2)C2CCCCC2)c1O	4%[11.4 µM]	-9%[7.6 µM]	-16%[11.5 µM]	0%[11.4 µM]	0%[11.4 µM]
OCC1OC(C#Cc2ccccc2)C=CC1O (configuration not stated)	x	x	36%[11.5 µM]	-4%[11.4 µM]	-2%[11.4 µM]
Cc1ccc(C)c2[nH]c(=O)c(CN(CC3CCCO3)C(=O)NC3CCCCC3)cc12 (configuration not stated)	1%	-2%	-3%	4µM*	u
COCCn1c(=O)c(-c2cc(F)cc(F)c2)nc2cnc(Oc3cccc(Cl)c3)nc21	13µM*	u	-29%	-8%	-7%
O=C(CSc1nc2ccccc2c(=O)n1CCCO)NCc1ccccc1	-2%	-15%	-16%	12%	2%
COc1cccc(O)c1O	x	x	-31%	x	x
COCCOC(=O)c1[nH]c2c(c1C)C(=O)CC(c1ccco1)C2 (configuration not stated)	-3%	10µM*	u	2%	-7%
CCN1CCCC1CNC(=O)c1cc2c(C)nc3ccccc3c2o1 (configuration not stated)	10%	1%	-10%	9%	-1%
CCNc1nc(OC)nc(Oc2ccc(=O)n(-c3ccccc3)n2)n1	1%	u	-15%	-7%	2%
Cc1cccc(-n2nnnc2SCn2nnc3ccccc3c2=O)c1	-18%	4%	5%	25µM*	u
COc1nc(C#N)nc(N(C)C)n1	13µM*	18%	-4%	-11%	-1%[11.4 µM]
N#CCSc1nc2cc(C(=O)N3CCC(C(N)=O)CC3)ccc2c2nc3ccccc3n12	5%	2.5µM*	20µM*	-3%	23%
CC1=C(C(=O)Nc2ccccc2)C(c2ccco2)C(C#N)=C(SCC(=O)OC(C)C)N1 (configuration not stated)	17%	u	0%	20µM*	u
COc1cccc(C2=NOC(C(=O)NCc3ccc(F)cc3)C2)c1 (configuration not stated)	-2%	13µM*	-23%	u	u
CN(C)C(=O)C1CCN(Cc2c[nH]c3ccccc23)CC1	14%[11.4 µM]	-11%[7.6 µM]	-19%[11.5 µM]	-3%[11.4 µM]	0%[11.4 µM]
CCC(C)(C)NC(=O)C(c1cccn1C)N(Cc1ccccc1)C(=O)Cn1nnc2ccccc21 (configuration not stated)	8%	-4%	-15%	10µM*	u
Nc1ccc2oc(=O)c3ccccc3c2c1	-20%	25%	10µM*	-15%	6%
COc1ccc(Nc2cc(C)nc3nc(C)nn23)c(OC)c1	28%	u	-16%	1%	6%
SMILES	Tau filament bind	CRE-bla Fsk	ERK AVP inh	HEK293 cAMP ctrl	TSHR agonist
CN(C)c1nc(N)nc(CSc2nc3cc(Cl)ccc3o2)n1	122%	2.5µM*	-18%	13%	17%
Cc1ccc(S(=O)(=O)N(CC(=O)O)c2ccc(Cl)cc2)cc1	x	x	x	11%	1%
Cc1nc2cncnc2n(Cc2ccccc2)c1=O	-28%	u	-11%	9%	2%
O=C(c1ccco1)N1CCN(C(=O)c2cc(-c3ccccn3)nc3ccc(Cl)cc23)CC1	10µM*	-9%	-27%	12%	9%
C[C@]1(c2ccccc2)O[C@@H]2C[C@@H]3[C@@H]4CCC5=CC(=O)C=C[C@@]5(C)[C@]4(F)[C@H](O)C[C@]3(C)[C@@]2(C(=O)CO)O1	1%[11.4 µM]	2%[7.6 µM]	-12%[11.5 µM]	-15%[11.4 µM]	-5%[11.4 µM]
Cc1cc(=O)[nH]c(/N=C(\N)Nc2ccc(Cl)cc2)n1	8%[11.4 µM]	-5%[7.6 µM]	-14%[11.5 µM]	-7%[11.4 µM]	-1%[11.4 µM]
CCOC(=O)C1CCCN(Cc2ccc(OC)cc2OC)C1 (configuration not stated)	12%	0%	47%	32µM*	u
O=C(C1CC1)N1CCN=C1SCc1cccc(F)c1	-9%	-6%	31%	14%	5%
Cc1noc(C)c1CSc1nnc(-c2ccccc2F)n1CCc1ccccc1	75%	u	9%	10µM*	u
C=CCn1c(=O)c2ccccc2n2c(SCC(=O)c3ccccc3)nnc12	-17%	5%	-7%	u	u
O=C(CSCc1cnn(-c2ccccc2)c1-n1cccc1)NCCN1CCOCC1	3%	-4%	19%	12%	6%
COc1ccccc1N1CCN(C(=O)N2CCOCC2)CC1	-3%[11.4 µM]	u	-3%	0%[11.4 µM]	-12%[11.4 µM]
CCCCCCC/C=C/C1=CC2(C)CC1(C)C(CCCCCCC)CC2=O (configuration not stated)	x	x	8%[11.5 µM]	-4%[11.4 µM]	-9%[11.4 µM]
COc1cccc(Oc2c(C)oc3c(CN4CCOCC4)c(O)ccc3c2=O)c1	1%	-2%	-4%	14%	3%
O=C(OCC(=O)N1CCN(C(=O)c2ccco2)CC1)c1ccccc1OCc1ccc(Cl)cc1	22%	16%	u	25µM*	u
O=c1c(-c2cccc(F)c2)nc2cncnc2n1Cc1ccccc1	20µM*	u	-23%	13%[2.29 µM]	-17%
COc1ccc(CNc2nc(-c3c(C)noc3C)nc3ccccc23)c(OC)c1	85%	u	u	u	u
C#CCOC(=O)[C@H](N)CC(N)=O	2%[11.4 µM]	-3%[7.6 µM]	13%[11.5 µM]	4%[11.4 µM]	-4%[11.4 µM]
COC(=O)C/C=C/C(C)C(OCc1cccc(Br)c1)C(C)C(OC)C1CCCCC1 (configuration not stated)	x	x	18%[11.5 µM]	6%[11.4 µM]	-5%[11.4 µM]
Nn1c(SCc2csc(-c3ccccc3)n2)nnc1-c1cccs1	54%	6%	7%	25µM*	u
O=C1SC(c2ccccc2)=N/C1=C/c1ccco1	25µM*	-9%	29%	8%	-2%
